Bioassay records as filed in PubChem.
Shown are actives, neighbours in structure and some others; about 6.2% of the full set was active somewhere.
Luc counter = Counterscreen for Luciferase (Kinase-Glo TM) Inhibition; Potency, µM (top dose mostly 38.3 µM), actives largely listed as inhibitors; Kinase-Glo luciferase, ATP luminescence, 8 min; hit rate 0.28% among 200,000; Luciferin 4-monooxygenase (Photuris pensylvanica), Q27757; also: nearly all actives have a fitted effect of over 60% in size
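Light output from Kinase-Glo luciferase with luciferin and 10 uM ATP in 50 mM imidazole pH 7.2, KCl, MgCl2, Tween 20, BSA; compound pin-delivered, 8-min ambient incubation, then luminescence read.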
Gal4-VP16 FLuc = VP16 counterscreen qHTS for inhibitors of ROR gamma transcriptional activity; Potency, µM (top dose mostly 53.6 µM), hits mostly inhibitors; Drosophila S2 Gal4-VP16 UAS-luciferase, luminescence, 20 h; hit rate 3.5% among 310,000;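 also: Gal4-VP16 expression switched on by copper sulfate through the metallothionein promoter; nearly all actives have a fitted effect of over 50% in size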
RORg inh = qHTS for inhibitors of ROR gamma transcriptional activity; Drosophila S2 Gal4-RORgamma UAS-luciferase reporter, 20 h; Potency, µM (series often up to 53.6 µM), usual class: inhibitors; hit rate 5.4% among 310,000; AID 2551, 2010; also: nearly all actives have a fitted effect of over 60% in size
Target sequence (P51450 whole entry, looked up, the tested form may be a part): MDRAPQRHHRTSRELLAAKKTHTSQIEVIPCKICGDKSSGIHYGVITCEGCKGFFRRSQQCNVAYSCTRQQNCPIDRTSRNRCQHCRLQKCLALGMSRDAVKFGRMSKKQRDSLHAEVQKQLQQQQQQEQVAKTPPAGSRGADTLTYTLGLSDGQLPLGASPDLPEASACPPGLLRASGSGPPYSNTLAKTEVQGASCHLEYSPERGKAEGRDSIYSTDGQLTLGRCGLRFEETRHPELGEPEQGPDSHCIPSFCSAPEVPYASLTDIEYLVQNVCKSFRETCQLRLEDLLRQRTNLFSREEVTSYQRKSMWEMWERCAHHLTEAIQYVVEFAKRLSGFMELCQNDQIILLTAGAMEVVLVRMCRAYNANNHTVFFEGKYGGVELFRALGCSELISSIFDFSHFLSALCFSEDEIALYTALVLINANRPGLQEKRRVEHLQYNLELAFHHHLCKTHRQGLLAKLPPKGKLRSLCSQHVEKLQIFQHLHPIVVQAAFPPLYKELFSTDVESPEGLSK
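Stable Schneider cell line, Gal4 DNA-binding domain fused to ROR gamma, UAS-luciferase. Cmpd 1 hr RT → CuSO4 700 uM final → 20 hr RT → luciferase reagent 10 min → luminescence.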
Numbers stand for hits; n = inactive; u = inconclusive; x = not tested or not shown; [ ] = remark or other dose. Calls follow the shape of the dose curve; as a rule, active = well fitted curve in the direction sought with a large enough effect; inconclusive = small, poorly fitted or top-dose-only effect, or another doubt; inactive = no such curve, though single readings can be large; an effect the other way counts as inactive or inconclusive.

SMILES	Luc counter	Gal4-VP16 FLuc	RORg inh
O=[N+]([O-])c1cccc(/C=C/c2nc3ccc([N+](=O)[O-])cc3[nH]2)c1	n	n	u
CSc1ccccc1C(=O)Nc1nc2ccccc2[nH]1	n	u	5.01µM
OC1CCN(C(=S)Nc2ccc(Oc3ccccc3)cc2)CC1	n	n[10 µM]	n
ClCc1nc2ccccc2n1Cc1ccccc1	x	n	n
Nc1ccc2c(c1)C(=O)C(=O)c1ccccc1-2	u	2.8µM	1.8µM
Fc1cccc(/C=N/Nc2nncc3ccccc23)c1	x	10µM	1.26µM
COc1ccccc1C(=O)NNC(=O)c1nn(Cc2ccccc2)c(=O)c2ccccc12	n	u	6.3µM
COc1ccc(C(=S)N2CCCC2)cc1C	x	n	n
C=CCN1C(=O)N/C(=C/c2ccccc2OCC(=O)Nc2ccc(F)cc2)C1=O	n	n	n
Cn1cc(C(=O)c2ccc(Cl)cc2Cl)cc1C(=O)N/N=C(\N)COc1ccc(F)cc1	n	2.5µM	2.2µM
O=C(Nc1ccc(N2CCCCC2)cc1)c1ccccc1	u	u	3.5µM
Cc1ccc(-c2csc3n[nH]c(=S)n23)cc1	n	8.91µM	2.51µM
O=C(c1ccc(C(=O)N2CCCc3ccccc32)nc1)N1CCCc2ccccc21	n	n	n
O=C(/C=C/c1ccc([N+](=O)[O-])cc1)Nc1ncc([N+](=O)[O-])s1	n	7.1µM	u
O=C(Nc1ccc(S(=O)(=O)N2CCOCC2)cc1)c1ccc(=O)[nH]c1	x	n	n
CN=c1scc(C)n1/N=C/c1cc(Br)c(O)c(OC)c1	n	n	n
O=C(Nc1ccc2oc(-c3ccc4ccccc4c3)nc2c1)c1ccc2c(c1)OCCO2	n	n	n
COc1cccc2c1N(C)C(=O)CC21C=CC(=O)C=C1	x	n	u
CCc1nnc(SCC(=O)Nc2nccs2)n1CC	x	n	n
Cc1ccc2nc(SCC(=O)Nc3ccc4sc(C)nc4c3)c(C#N)cc2c1	n	n[0.365 µM]	n
CC(C)Oc1ccc(C2NC(=O)c3ccccc3O2)cc1 (stereo unspecified)	x	n	n
c1ccc(CCNc2ccccc2)cc1	n	n	n
Nc1c(Cl)ncnc1N/N=C/c1ccc(O)cc1	x	13µM	10µM
CN1C(=O)/C(=C/c2cc3c(cc2Br)OCO3)NC1=S	n	u	4.47µM
CCC(CC)COC(=O)C1=C(C)NC(=O)NC1c1ccc(N(C)C)cc1 (stereo unspecified)	x	n	n
SMILES	Luc counter	Gal4-VP16 FLuc	RORg inh
Cc1onc(-c2ccccc2)c1C(=O)N/N=C/c1ccccc1OC(C)C	x	n	u
COc1ccccc1N(Cc1cc(=O)[nH]c2ccccc12)C(=O)c1cccc([N+](=O)[O-])c1	x	n	n
CCCn1c(SCC(=O)NNC(=O)c2ccc(C)cc2)nnc1C(C)C	x	n	n
CC(C)CC1c2[nH]c3ccccc3c2CCN1CCCn1cccn1 (stereo unspecified)	x	n	n
Cc1ccccc1NC(=O)c1onc2c1CCCC2	u	n	n
CCCC(=O)NC(=S)Nc1ccc(NC(=O)c2cccs2)cc1	n	u	n
O=C1C(Cl)=C(Nc2ccc(S(=O)(=O)Nc3ccccn3)cc2)C(=O)c2ccccc21	n[7.66 µM]	x	x
Cn1cccc1/C=N/NC(=O)c1sc2cc(Cl)ccc2c1Cl	x	0.562µM	0.708µM
Cc1[nH]n(-c2ccccc2)c(=O)c1N=Nc1nccs1	n	5.6µM	5.6µM
CCN(c1ccccc1)S(=O)(=O)c1ccc(Cl)c(NC(=O)COC(=O)C2CC2C)c1 (stereo unspecified)	n	n	n
CCCCCC(=O)Nc1ccc2ccccc2c1	n	n	n
Cc1nnc(N/N=C/c2cccc(C(F)(F)F)c2)n1N	x	u	n
CCOc1cc(NC(=O)c2cccs2)c(OCC)cc1NC(=O)c1ccccn1	n	n	n
Cc1ccc(N(CC(=O)NCc2ccc3c(c2)OCO3)C(=O)c2csnn2)cc1	x	n	n
Cc1ccc(-c2cc(N)nc(-c3ccccc3)c2)cc1	x	n	n
COc1cc(C(=O)NCCCOC(C)C)ccc1OC1CCN(C(C)=O)CC1	x	n	n
CN(C)c1ccc(N=Nc2ccccc2C(=O)OCC(=O)N2CCCC2)cc1	n	n	n
C=CCn1c(-c2ccc(OC)c(OC)c2)n[nH]c1=S	n	u	3.2µM
COc1ccc(NC(=S)NCc2ccc3c(c2)cc(C)n3C)cc1	n	11.2µM	4.47µM
Cc1ccccc1N(CC(=O)N1CCOCC1)S(C)(=O)=O	n	u	n
Cc1cccc(NC(=O)C23CCC(C)(C2Br)C3(C)C)c1 (stereo unspecified)	n	n	n
CCN(CC)C(=O)Nc1ccc(Br)cc1	n	n	n
O=C(Nc1ccc(NC(=O)c2ccco2)cc1)c1ccc2c(c1)OCCO2	n	n	n
CN(C)c1ccc(CNc2nc3ccccc3s2)cc1	x	7.94µM	5.01µM
COc1cccc(NC(=O)Nc2ccc(Cc3ccncc3)cc2)c1	n	u	u
SMILES	Luc counter	Gal4-VP16 FLuc	RORg inh
O=C(Nc1nccs1)c1ccc(CSc2nnnn2-c2ccccc2)cc1	n	14µM	u
CCN1CCN(c2nc3c(C)cccn3c(=O)c2/C=C(\C#N)C(=O)NCCOC)CC1	x	n	n
O=C(NC1CC1)c1sc2cc([N+](=O)[O-])ccc2c1Cl	n	n	u
COc1ccc(C(=O)O/N=C(\N)c2ccccc2)cc1OC	x	n	n
Cc1ccccc1NC(=S)N(CCCN1CCOCC1)Cc1cccnc1	n	n	n
Cc1cc2ccccn2c1C(=S)NC(=O)c1ccccc1	n	3.55µM	3.16µM
CN(C)CC(C(=O)c1ccccc1)c1ccccc1 (stereo unspecified)	n	7.1µM	7.1µM
COc1ccc(CNC(=S)Nc2ccc(F)c(Cl)c2)cc1	x	u	7.08µM
COc1ccc(-c2nc3cnc(Nc4cccc(OC)c4)nc3n(CCC#N)c2=O)cc1	n	n	n
CCOc1ccccc1C(=O)Nc1nnc(SCC(=O)Nc2cc(C)on2)s1	n	n	n
O=C(N/N=C/c1ccccc1)c1ccc(OCc2ccccc2)cc1	n	n	n
CC(C)=CCC/C(C)=C/CO/N=C1/[C@H]2O[C@@H]2[C@@H](O)[C@H]2[C@H]1CCn1c(=O)n(-c3ccccc3)c(=O)n12	x	n[10 µM]	n[10 µM]
